{"source": "PubChem BioAssay AID720507", "about": "(National Center for Advancing Translational Sciences (NCATS), 2013)", "note": "Among all 2,300 compounds or so, about 140 (6.1%) were called active. About 18% were inconclusive and are not listed. Calls come from the whole dose curve; as a rule, active = well fitted activation curve with a large enough effect; inconclusive = small, poorly fitted or top-dose-only effect; inactive = flat fitted curve, though single readings scatter. These entries were drawn from the full list. Potency is the fitted concentration of half-maximal effect."}
{"biological_target": "D(2) dopamine receptor (Homo sapiens) (UniProt P14416)", "sequence (P14416 whole entry, looked up)": "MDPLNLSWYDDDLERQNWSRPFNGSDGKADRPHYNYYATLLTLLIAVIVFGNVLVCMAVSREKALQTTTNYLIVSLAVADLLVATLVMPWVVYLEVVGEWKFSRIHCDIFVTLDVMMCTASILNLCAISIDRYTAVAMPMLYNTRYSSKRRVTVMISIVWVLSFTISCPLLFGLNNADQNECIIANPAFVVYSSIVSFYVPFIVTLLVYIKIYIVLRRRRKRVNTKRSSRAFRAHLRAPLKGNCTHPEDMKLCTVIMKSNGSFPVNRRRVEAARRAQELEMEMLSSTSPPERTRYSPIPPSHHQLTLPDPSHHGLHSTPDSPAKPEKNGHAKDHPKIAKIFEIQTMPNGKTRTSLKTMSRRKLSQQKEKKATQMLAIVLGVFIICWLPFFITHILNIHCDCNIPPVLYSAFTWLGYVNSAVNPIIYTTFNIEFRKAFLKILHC", "test": "qHTS of D3 Dopamine Receptor Agonist: D2 Dopamine Receptor B-arrestin Agonist Counterscreen; note: nearly all actives have a fitted effect of over 70% in size; for activation: % of control where 0% means no effect", "details": "DiscoveRx PathHunter D2 beta-arrestin, luminescence, 90 min; series mostly up to 76.9 µM; activation: at the top concentration", "excerpt": "D3 DARs represent a very important target for the treatment of several neuropsychiatric disorders. Indeed, one of the most promising therapeutic applications for the D3 DAR is in the area of addiction and related disorders. […] These findings have been observed with a number of addictive substances including cocaine, amphetamine, nicotine, and alcohol. […] Increased D3 DAR activity can thus lead to neuroprotective and neurorestorative actions in the CNS. […] This assay is used to profile the activity of the identified D3 dopamine receptor agonist against the D2 dopamine receptor. Greater than 10% of the maximum dopamine agonist response is desired for this assay. NIH Molecular Libraries Probe Production Centers Network [MLPCN] NIH Chemical Genomics Center [NCGC] MLPCN Grant: NS064831 Assay Submitter (PI): David Sibley\nDiscoveRx D2 cells were thawed from frozen stock and seeded at 2,100 cells/ 3 uL/well media (DiscoveRx Plating Reagent 2) with MultiDrop Combi dispenser (Thermo Scientific, Logan, UT) onto white tissue culture treated 1536-well Aurora plates (Brooks Automation, Chelmsford, MA) and allowed to attach overnight at 37 deg C, 5% CO2. Next, 23 nL/well of compound solutions in DMSO were added with a pintool transfer (Kalypsis, San Diego, CA). […] The rest of the plate was dispensed with buffer only, 1 uL/well as well. The cells were stimulated by compounds or dopamine control for 90 minutes at 37 deg C, 5% CO2, after which 1.5 ul/well of DiscoveRx detection reagent was added with BioRAPTR FRD dispenser. The detection reagent was prepared by mixing of Galacton Star Substrate, Emerald II solution and PathHunter buffer (supplied by the assay kit) together at 1:5:19 proportion accordingly just prior to dispensing. The plates were incubated at ambient temperature for 1 hour and then the luminescent signal was read on ViewLux plate reader (PerkinElmer, Waltham, MA)."}
{"molecule": "CCC(=O)Nc1ccc2c(c1)nc(CCN1CCN(c3ccccn3)CC1)n2C", "activation": "26.1% (inactive)"}
{"molecule": "CC(C)c1ccc(OCC(O)CN2CCN(c3ccccn3)CC2)cc1", "note": "(stereo not drawn)", "Potency": "39.8 µM (active)"}
{"molecule": "O=C(Nc1cccc(-c2nc3ccccc3[nH]2)c1)c1ccc(C(=O)Nc2cccc(-c3nc4ccccc4[nH]3)c2)cc1", "activation": "4.47% (inactive)"}
{"molecule": "Cc1cccc(C)c1NC(=O)CNC(=O)c1ccc2c(c1)OCCO2", "activation": "-1.89% (inactive)"}
{"molecule": "O=C(CSC1CC(=O)N(CCc2ccccc2)C1=O)Nc1ccc(Cl)cc1", "note": "(stereo not drawn)", "activation": "5.18% (inactive)"}
{"molecule": "O=C(CN1CCN(S(=O)(=O)c2cc(Cl)ccc2Cl)CC1)c1ccc(O)c(O)c1", "activation": "13.6% (inactive)"}
{"molecule": "O=C(c1c(F)cccc1F)N1CCN(S(=O)(=O)c2ccc3c(c2)OCCO3)CC1", "activation": "2.32% (inactive)"}
{"molecule": "COc1cc(OC)c(-n2cc(-c3ccc(Cl)cc3)[nH]c2=O)cc1Cl", "activation": "-7.23% (inactive)"}
{"molecule": "O=c1oc(-c2ccccc2NS(=O)(=O)c2ccc(Cl)cc2)nc2ccccc12", "activation": "-0.237% (inactive)"}
{"molecule": "Cc1ccc(O)c(-c2cc(C(=O)Nc3c(C)n(C)n(-c4ccccc4)c3=O)[nH]n2)c1", "activation": "-2.19% (inactive)"}
{"molecule": "CCCN(CC(=O)Nc1ccccc1C)C(=O)c1ccc2[nH]c3c(c2c1)CC(C)CC3", "note": "(stereo not drawn)", "activation": "2.25% (inactive)"}
{"molecule": "Cc1ccc(S(=O)(=O)N2CC(O)C[C@H]2C(=O)OCC(=O)Nc2ccc(N3CCOCC3)cc2)cc1C", "note": "(stereo partly drawn)", "activation": "-1.51% (inactive)"}
{"molecule": "CC1(C)CC(=O)C=C(c2ccc3ncccc3c2)C1", "activation": "-1.87% (inactive)"}
{"molecule": "CCN(CCCNC(=O)c1ccc2c(c1)NC(=O)CN2C)c1cccc(C)c1", "activation": "9.85% (inactive)"}
{"molecule": "CC(=O)OC(C)C[N+](C)(C)C", "note": "(stereo not drawn)", "activation": "-1.97% (inactive)"}
{"molecule": "O=C(Nc1cccnc1Cl)c1cc(-c2cccc(Cl)c2)on1", "activation": "-2.13% (inactive)"}
{"molecule": "Cc1c(C(=O)Nc2cccc(-c3nnc4n3CCCCC4)c2)oc2ccccc12", "activation": "-2.93% (inactive)"}
{"molecule": "NS(=O)(=O)c1ccc(CCNS(=O)(=O)c2cccc3cccnc23)cc1", "activation": "-1.71% (inactive)"}
{"molecule": "CCOC(=O)[C@H]1[C@H]2COc3ccc(C)cc3[C@@H]2N2C(=O)CN(Cc3ccc(F)cc3)C(=O)[C@@]12C", "activation": "5.21% (inactive)"}
{"molecule": "COc1ccc([C@H]2CC(=O)C=C(c3ccc(CO)cc3)C2)cc1", "activation": "1.16% (inactive)"}
{"molecule": "O=C1c2cccc3cccc(c23)N1CN1CCN(c2ccccn2)CC1", "activation": "21.1% (inactive)"}
{"molecule": "O=S(=O)(c1ccc(F)cc1)N1CC=C(c2ccccc2)CC1", "activation": "1.2% (inactive)"}
{"molecule": "CS/C(=C\\C(=O)c1ccco1)Nc1ccccc1Cl", "activation": "6.85% (inactive)"}
{"molecule": "CN(CCO)S(=O)(=O)c1ccc2c(c1)C(=O)c1cc(S(=O)(=O)N(C)CCO)ccc1-2", "activation": "-1.49% (inactive)"}
{"molecule": "COc1ccc(CC(NC(C)=O)C(=O)N2CCN(C(=O)Nc3cccc(Cl)c3)CC2)cc1OC", "note": "(stereo not drawn)", "activation": "-3.65% (inactive)"}
{"molecule": "Cc1n[nH]c(C)c1S(=O)(=O)N1CCCC(C(=O)NCC2COc3ccccc3O2)C1", "note": "(stereo not drawn)", "activation": "0.0237% (inactive)"}
{"molecule": "O=C(Cc1csc(Nc2nc(=S)[nH]c3ccccc23)n1)NCCCN1CCN(c2cccc(Cl)c2)CC1", "activation": "-1.51% (inactive)"}
{"molecule": "CCC(=O)c1ccc(OCC(=O)Nc2ccc(N3CCCCC3)cc2)cc1", "activation": "-0.473% (inactive)"}
{"molecule": "CC[C@H](C)C(=O)N[C@H]1CCCN1C(=O)/C=C/c1ccccc1", "activation": "-0.497% (inactive)"}
{"molecule": "NS(=O)(=O)c1ccc(CCNC(=O)NC2CCCCC2)cc1", "activation": "-4.01% (inactive)"}
{"molecule": "COc1ccc([C@H]2CC(=O)C=C(c3ccc(OC(F)(F)F)cc3)C2)cc1OC", "activation": "20.6% (inactive)"}
{"molecule": "Cc1cc(C)n2nc(C(=O)N3CCN(Cc4ccc5c(c4)OCO5)CC3)nc2n1", "activation": "10.6% (inactive)"}
{"molecule": "OCC[C@H]1C[C@H](O)[C@@H](O)[C@]2(Cc3ccccc3CO2)O1", "activation": "-1.68% (inactive)"}
{"molecule": "O=C(NC(=O)c1ccccc1)Nc1ccccc1O", "activation": "3.31% (inactive)"}
{"molecule": "CN1CCN(S(=O)(=O)c2cccc(C(=O)Nc3sccc3C#N)c2)CC1", "activation": "-0.355% (inactive)"}
{"molecule": "COc1ccc(NC(C)=O)cc1NC(=O)CN1CCN(c2ccccn2)CC1", "activation": "11.8% (inactive)"}
{"molecule": "CC(C)c1ccc2c(c1)c(SC(C)(C)C)c(CC(C)(C)C(=O)O)n2Cc1ccc(Cl)cc1", "activation": "11.4% (inactive)"}
{"molecule": "COC(c1ccccc1)c1nnc(CCC(=O)N2CCN(CCOc3ccccc3)CC2)o1", "note": "(stereo not drawn)", "activation": "13.2% (inactive)"}
{"molecule": "O=C(NC1CCCCC1)c1ccc2c(=O)n(CC3CCCO3)c(=O)[nH]c2c1", "note": "(stereo not drawn)", "activation": "10.1% (inactive)"}
{"molecule": "CNCC(O)c1ccc(O)c(O)c1", "note": "(stereo not drawn)", "Potency": "17.8 µM (active)"}
{"molecule": "CN1CCC(CN)(N2CCN(c3ccccc3)CC2)CC1", "activation": "11.1% (inactive)"}
{"molecule": "CCC(=O)Nc1ccc(C(=O)N2CCN(C(=O)c3ccco3)CC2)cc1", "activation": "-1.66% (inactive)"}
{"molecule": "O=C(c1ccco1)N1CCN(Cc2cccc(C(F)(F)F)c2)CC1", "Potency": "31.6 µM (active)"}
{"molecule": "O=C(COc1coc(CN2CCN(c3ccccc3)CC2)cc1=O)Nc1ccccc1F", "activation": "18.8% (inactive)"}
{"molecule": "Cc1ccc(CN2CCN(c3ncccn3)CC2)c(C)c1", "Potency": "50.1 µM (active)"}
{"molecule": "O=c1cc(CCl)nc2scc(-c3ccccc3)n12", "activation": "-4.57% (inactive)"}
{"molecule": "Cc1cnc(C(=O)N2CCCC(N3CCN(c4ccccc4F)CC3)C2)cn1", "note": "(stereo not drawn)", "activation": "21.8% (inactive)"}
{"molecule": "O=C(CN1CCN(c2ccccn2)CC1)NC1CCCCC1", "activation": "8.31% (inactive)"}
